Screens: PubChem, National Center for Advancing Translational Sciences (NCATS)
An excerpt weighted towards active compounds, which were near 5.7% of everything screened.
B2AR arrestin = recruits beta-arrestin to the human beta2-adrenergic receptor. P07550. beta-arrestin recruitment to beta2AR, cell-based reporter. Potency, µM (series often up to 46.1 µM), without a hit: top-dose activation, hits mostly activators. actives 0.02% (n = 330,000);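 note: 0% = DMSO controls and full agonism = EC100 isoproterenol or metaproterenol; nearly all actives have a fitted effect of over 65% in size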
VP16 counter = inhibits Gal4-VP16 luciferase reporter, ROR gamma counter-screen; Drosophila S2 Gal4-VP16 UAS-luciferase, luminescence, 20 h; Potency, µM (series often up to 53.6 µM), for the others: at the top dose activity, negative = inhibition, usual class: inhibitors; actives 3.5% (n = 310,000);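 note: Gal4-VP16 expression switched on by copper sulfate through the metallothionein promoter; nearly all actives have a fitted effect of over 50% in size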
NPSR antag = neuropeptide S receptor (human) antagonism, cAMP; CHO-NPSR cells, cAMP TR-FRET, antagonist mode; Q6W5P4; actives 1% (n = 220,000); Potency, µM (top dose mostly 38.3 µM), inactives show at the top dose activity change, negative = inhibition, hits mostly inhibitors; AID 1461; note: nearly all actives have a fitted effect of over 50% in size
RORg inh = inhibitors of mouse ROR gamma transcriptional activity. P51450. Drosophila S2 Gal4-RORgamma UAS-luciferase reporter, 20 h. Potency, µM (series often up to 53.6 µM), inactives show at the top dose activity change, negative = inhibition, most hits filed as inhibitors. actives 5.4% (n = 310,000). AID 2551; note: nearly all actives have a fitted effect of over 60% in size
Target sequence (P51450 whole entry, looked up, the tested form may be a part): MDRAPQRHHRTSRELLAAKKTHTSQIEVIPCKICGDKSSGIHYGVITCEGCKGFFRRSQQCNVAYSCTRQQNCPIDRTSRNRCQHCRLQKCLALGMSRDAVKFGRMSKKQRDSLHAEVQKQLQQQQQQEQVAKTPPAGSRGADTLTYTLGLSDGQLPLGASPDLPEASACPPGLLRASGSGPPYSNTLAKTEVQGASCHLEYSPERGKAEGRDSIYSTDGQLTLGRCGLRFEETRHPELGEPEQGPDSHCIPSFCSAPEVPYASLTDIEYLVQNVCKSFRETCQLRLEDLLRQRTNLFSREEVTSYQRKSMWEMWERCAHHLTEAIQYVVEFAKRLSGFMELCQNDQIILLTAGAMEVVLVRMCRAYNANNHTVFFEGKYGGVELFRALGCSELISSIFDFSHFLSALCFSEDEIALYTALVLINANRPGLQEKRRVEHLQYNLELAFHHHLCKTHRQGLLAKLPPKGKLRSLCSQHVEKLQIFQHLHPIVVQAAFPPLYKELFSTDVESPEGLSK
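Read-out: Photinus luciferase luminescence; inhibitors lower reporter signal. Insect Schneider cells with Gal4-ROR gamma fusion under metallothionein promoter, UAS reporter; 700 uM final copper sulfate induction, 20 hr, ambient temperature.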
Starred values were filed as active, the others as inactive; [ ] = dose if it differs, or a comment. Calls come from the whole dose curve; as a rule, active = well fitted curve in the direction sought with a large enough effect; inconclusive = small, poorly fitted or top-dose-only effect, or another doubt; inactive = no such curve, though single readings can be large; an effect the other way counts as inactive or inconclusive. Unless noted, % is set by controls: 0 for no effect and ±100 for the full control effect; potency is the fitted concentration of half-maximal effect.

Results for CC(=O)Nc1nnc(-c2c(-c3c(Cl)cccc3Cl)noc2C)o1 ?
B2AR arrestin: 0.3%; VP16 counter: inconclusive; NPSR antag: 7.2%; RORg inh: 10µM*

Results for COc1cccc(N/C=C/C(=O)c2ccc(Cl)cc2)c1 ?
B2AR arrestin: 5.8%; VP16 counter: 12.6µM*; NPSR antag: -13.7%; RORg inh: 10µM*

Results for Cc1[nH]n(-c2ccccc2)c(=O)c1C=Nc1cccc2cccnc12 ?
B2AR arrestin: -0.6%; VP16 counter: 0.631µM*; NPSR antag: -4.9%; RORg inh: 0.631µM*

What do the screens show for `FC(F)Sc1ccc(NC(=S)NCC2CCCCC2)cc1`?
B2AR arrestin: -0.3%; VP16 counter: 10µM*; NPSR antag: -22.3%[46.1 µM]; RORg inh: 8.91µM*

What do the screens show for `COc1cccc2cc(-c3nc4ccccc4[nH]3)c(=O)oc12`?
B2AR arrestin: 0.5%; VP16 counter: -12.9%; RORg inh: 37.8%[1.91 µM]

Results for O=C(NCC1CCCO1)C(=O)N/N=C/c1cc(Cl)ccc1O (stereo not given) ?
B2AR arrestin: -1.1%; VP16 counter: inconclusive; NPSR antag: 2.4%; RORg inh: 12.6µM*

Results for O=C(O)COc1ccc(Br)cc1/C=N\Nc1ccccn1 ?
B2AR arrestin: -1.1%; VP16 counter: -21.5%; RORg inh: 2.24µM*

What do the screens show for `C=CCn1c2ccccc2c2nnc(SCN3C(=O)c4ccccc4C3=O)nc21`?
B2AR arrestin: -0.4%; VP16 counter: -8.4%; NPSR antag: inconclusive; RORg inh: 8.8%

How did Cc1cc(N2CCN(C)CC2)nc2ccc(NC(=S)N3CCN(c4ccccn4)CC3)cc12 do in these assays?
B2AR arrestin: 0.2%; VP16 counter: -12.0%; NPSR antag: -30.1%; RORg inh: 7.3%

What do the screens show for `CCSc1nnc(NC(=O)c2ccc3c(c2)OCO3)s1`?
B2AR arrestin: -0.2%; VP16 counter: inconclusive; NPSR antag: -3.3%[46.1 µM]; RORg inh: -22.6%

What do the screens show for `Oc1cccc(/C=N/n2c(C3CCCCC3)n[nH]c2=S)c1`?
B2AR arrestin: 0.4%; VP16 counter: -3.6%; RORg inh: inconclusive

What do the screens show for `CC(=O)NNc1nc(-c2ccccc2)c2cc(Br)ccc2n1`?
B2AR arrestin: 0.0%; VP16 counter: 21.9%; NPSR antag: -9.5%[46.1 µM]; RORg inh: -25.0%

Results for COc1ccc2nc(NC(=O)c3ccccc3C(=O)O)sc2c1 ?
B2AR arrestin: 0.3%; VP16 counter: -8.7%; RORg inh: -3.8%

How did CN(CC(=O)Nc1ccncc1)S(=O)(=O)c1ccc(Br)cc1 do in these assays?
B2AR arrestin: 0.1%; VP16 counter: -8.3%; NPSR antag: -25.1%[46.1 µM]; RORg inh: 6.5%

What do the screens show for `O=C(OCc1csc(-c2ccccc2)n1)c1ccccc1O`?
B2AR arrestin: -1.1%; VP16 counter: -2.1%; NPSR antag: -9.8%; RORg inh: 40.9%

How did COc1ccc(CNc2nc(-c3ccccc3OC)nc3ccccc23)c(OC)c1 do in these assays?
VP16 counter: inconclusive; RORg inh: 12.6µM*

How did COc1cccc(/C=N/Nc2nc3ccccc3[nH]2)c1O do in these assays?
B2AR arrestin: -0.1%; VP16 counter: 2.24µM*; NPSR antag: -4.9%; RORg inh: 0.708µM*

How did CC(NC(=S)NCCCN1CCOCC1)C12CC3CC(CC(C3)C1)C2 (stereo not given) do in these assays?
B2AR arrestin: 0.2%; VP16 counter: inconclusive; NPSR antag: -13.8%; RORg inh: 10µM*

How did C[C@H](CO)N1C[C@H](C)[C@@H](CN(C)C(=O)Nc2ccccc2)Oc2c(NC(=O)C3CCCCC3)cccc2C1=O do in these assays?
B2AR arrestin: 0.0%

Results for Cc1ccc(NC(=S)NC2CCSc3ccccc32)cc1 (stereo not given) ?
B2AR arrestin: -0.4%; VP16 counter: 5.62µM*; RORg inh: -101.8%

What do the screens show for `COc1cccc(/C=N\NC(=O)C2C(=O)NCC2c2ccccc2)c1O` (stereo not given)?
B2AR arrestin: -0.5%; VP16 counter: inconclusive; NPSR antag: -1.8%[46.1 µM]; RORg inh: 8.91µM*

How did Cc1nn(CCCC(=O)Nc2cc(Oc3ccc(F)cc3)cc([N+](=O)[O-])c2)c(C)c1[N+](=O)[O-] do in these assays?
B2AR arrestin: -0.2%; VP16 counter: 10µM*; NPSR antag: -57.1%; RORg inh: inconclusive

How did CC(C)=NO[C@@H](C)c1cc(-c2c(C)cc(C)cc2C)no1 do in these assays?
VP16 counter: -6.8%[10 µM]; RORg inh: 10.2%[10 µM]

Results for CC1CC(C)(C)CC2(C1)NC(=S)N(c1ccccc1)N2 (stereo not given) ?
B2AR arrestin: 0.1%; VP16 counter: inconclusive; NPSR antag: -8.1%[46.1 µM]; RORg inh: 7.08µM*

Results for O=C(C1Cc2ccccc2CN1C(=O)c1ccccc1)N1CCN(c2ccccc2)CC1 (stereo not given) ?
B2AR arrestin: -0.2%; VP16 counter: 5.0%; NPSR antag: 42.6%; RORg inh: 11.5%
